# Experimental data as given in PubChem BioAssay (NCATS).
# Unmarked numbers belong to inactive results. Records with an inconclusive call do not appear. Entries that show only a call come without a potency. Activity calls are given as the source filed them. Calls come from the whole dose curve; as a rule, active = well fitted curve in the direction sought with a large enough effect; inconclusive = small, poorly fitted or top-dose-only effect, or another doubt; inactive = no such curve, though single readings can be large; an effect the other way counts as inactive or inconclusive.
# Assays:
# [1] = molecular target: Glutathione peroxidase 1 (Homo sapiens) (UniProt P07203); test: Primary qHTS Assay for Inhibitors of Recombinant Selenoprotein Glutathione Peroxidase 1 (GPX1) (AID 1845191); note: nearly all actives have a fitted effect of over 65% in size
# Method in brief: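 GR-coupled assay: compounds preincubated 30 min at room temperature with GPX1, then reaction started with CHP; final 10 nM GPX1, 1 mM GSH, 0.5 mM CHP, 0.5 mM NADPH, 100 nM GR, 0.01% BSA, pH 7.5 Tris buffer. NADPH fluorescence (340/450 nm) read at 0 and 15 min.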
# [2] = molecular target: Phospholipid hydroperoxide glutathione peroxidase GPX4 (Homo sapiens) (UniProt P36969); test: Primary qHTS Assay for Inhibitors of Recombinant Selenoprotein Glutathione Peroxidase 4 (GPX4) (AID 1845192); note: nearly all actives have a fitted effect of over 65% in size; for activity change, negative = inhibition: series mostly up to about 50 µM
# Method in brief: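 GR-coupled assay: recombinant GPX4 preincubated 30 min with compound at room temperature; final 200 nM GPX4, 1 mM GSH, 0.5 mM cumene hydroperoxide, 0.5 mM NADPH, 100 nM GR, 0.01% BSA, pH 7.5 Tris. NADPH fluorescence (340/450 nm) read at 0 and 15 min.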
# [3] = molecular target: Luciferin 4-monooxygenase (Photinus pyralis) (UniProt P08659); test: Primary firefly luciferase (FLuc) qHTS assay for identification of artifact compounds. (AID 1845220); note: nearly all actives have a fitted effect of over 60% in size; for activity change, negative = inhibition: series mostly up to about 54 µM
# Method in brief: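 D-luciferin and ATP (10 uM each, final) in Tris acetate buffer pH 7.6 were incubated with compounds for 15 min at room temperature. The reaction was started with 10 nM Photinus pyralis luciferase and luminescence read after 5 min. Percent inhibition was fitted to a 4-parameter Hill equation.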
# [4] = Primary fluorescence-based thiol-reactive (MSTI) qHTS assay for identification of artifact compounds. (AID 1845221); note: nearly all actives have a fitted effect of over 65% in size; note: potency is the fitted concentration of half-maximal effect;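 for activity change, negative = thiol reactive: series mostly up to about 54 µM; thiol-reactive compounds lower the probe fluorescence signal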
# Method in brief: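 Curve-fitted percent inhibition (4-parameter Hill) derived from fluorescence, Ex 525/Em 598 nm, scaled with Acetyl-MSTI and MSTI; 1 h incubation at room temperature.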
# [5] = tested on: Nanoluciferase (engineered Oplophorus gracilirostris luciferase); test: Primary Nanoluciferase (NLuc) qHTS assay for identification of artifact compounds. (AID 1845222); note: series mostly up to about 54 µM
# Method in brief: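 Diluted conditioned medium from NLuc-expressing S16 cells treated with compounds for 15 min at room temperature, then Nano-Glo substrate added; luminescence read after 5 min. Percent inhibition versus no-enzyme and DMSO controls fitted to 4-parameter Hill equation.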
# [6] = Primary redox qHTS assay for identification of artifact compounds. (AID 1845223)
# Method in brief: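 Amplex Red (25 uM) and HRP (250 mU/mL) in HBSS, with compounds for 15 min, then 250 uM DTT for 30 min, room temperature, dark. Fluorescence 525/598 nm read; normalized to DMSO and 10 uM DA3003; Hill fit.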
# Glutathione peroxidase 1 (Homo sapiens), sequence (P07203 whole entry, looked up): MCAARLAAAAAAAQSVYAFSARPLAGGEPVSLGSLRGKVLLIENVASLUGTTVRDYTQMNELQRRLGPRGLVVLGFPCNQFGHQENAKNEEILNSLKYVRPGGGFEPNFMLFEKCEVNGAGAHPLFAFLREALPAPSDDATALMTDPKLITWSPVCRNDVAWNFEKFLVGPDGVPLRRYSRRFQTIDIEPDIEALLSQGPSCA
# Phospholipid hydroperoxide glutathione peroxidase GPX4 (Homo sapiens), sequence (P36969 whole entry, looked up): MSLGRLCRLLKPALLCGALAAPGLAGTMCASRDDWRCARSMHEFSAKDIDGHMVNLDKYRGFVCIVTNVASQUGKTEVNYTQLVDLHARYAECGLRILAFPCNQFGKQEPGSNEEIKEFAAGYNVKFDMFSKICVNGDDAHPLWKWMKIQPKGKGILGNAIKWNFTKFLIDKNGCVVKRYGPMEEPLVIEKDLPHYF
Structure (SMILES),Potency [1],Potency [2],Potency [3],Potency [4],Potency [5],Potency [6],"activity, negative = inhibition [1]","activity change, negative = inhibition [2]","activity change, negative = inhibition [3]","activity change, negative = thiol reactive [4]","activity, negative = inhibition [5]",redox activity (% of DA3003) [6]
C=C(C)[C@@H]1CC[C@]2(C)CC[C@]3(C)[C@H](CC[C@@H]4[C@@]5(C)CC[C@@H](O)C(C)(C)[C@@H]5CC[C@]43C)[C@@H]12,inactive,inactive,inactive,inactive,inactive,inactive,,,,,,
COc1ccccc1Oc1ccc(N(Cc2cccnc2)S(=O)(=O)CC(F)(F)F)cc1,inactive,inactive,inactive,inactive,inactive,inactive,,,,,,
CC(C)[C@@H]1C(=O)N(S(C)(=O)=O)[C@@H]2CCN(C(=O)/C=C/CN3CCCCC3)[C@H]21,inactive,inactive,inactive,inactive,inactive,inactive,,,,,,
C[C@@H]1CC[C@]2(C(=O)O[C@@H]3O[C@H](CO)[C@@H](O)[C@H](O)[C@H]3O)CC[C@]3(C)C(=CCC4[C@@]5(C)C[C@@H](O)[C@H](O)[C@](C)(C(=O)O)C5CC[C@]43C)[C@@H]2[C@]1(C)O (some centres undefined),inactive,inactive,inactive,inactive,inactive,inactive,,,,,,
CCCCNc1ccc(-c2ccc(CN3CCOCC3)cn2)c(NC2CCC(O)CC2)c1 (centres undefined),inactive,inactive,inactive,inactive,inactive,inactive,,,,,,
O=C(O)/C=C/c1ccc(O)c(O[C@@H]2O[C@H](CO)[C@@H](O)[C@H](O)[C@H]2O)c1,inactive,inactive,inactive,4.65 µM (active),inactive,inactive,,,,,,
O=C(O)CCCCCC[C@H]1C(=O)NC(=O)N1CC[C@@H](O)C1CCCCC1,inactive,inactive,inactive,inactive,inactive,inactive,,,,,,
Cc1cc(-c2cc(O)ccc2Cl)cc2nnc(Nc3ccc(OCCN4CCCC4)cc3)nc12,inactive,inactive,inactive,3.77 µM (active),inactive,inactive,,,,,,
CC1(C)CCCC2(C)C1C(O)C=C(CO)C2(O)CO (centres undefined),inactive,inactive,inactive,inactive,inactive,inactive,,,,,,
C[C@@H]1O[C@@H](O[C@@H]2[C@@H](O[C@@H]3O[C@@H](C)[C@H](O[C@@H]4OC[C@H](O)[C@H](O[C@@H]5OC[C@@H](O)[C@H](O)[C@H]5O)[C@H]4O)[C@@H](O[C@@H]4OC[C@](O)(CO)[C@H]4O)[C@H]3O)[C@H](OC(=O)[C@]34CCC(C)(C)C[C@H]3C3=CCC5[C@@]6(C)C[C@H](O)[C@H](O[C@@H]7O[C@H](CO[C@@H]8OC[C@H](O)[C@H](O)[C@H]8O)[C@@H](O)[C@H](O)[C@H]7O)C(C)(C)C6CC[C@@]5(C)[C@]3(C)C[C@H]4O)OC[C@H]2O)[C@H](O)[C@H](O)[C@H]1O (some centres undefined),,,,,,,1.11% [at 9.52 µM],-0.822% [at 9.73 µM],1.22% [at 11.6 µM],203% [at 11.5 µM],1.99% [at 11.6 µM],6.31% [at 11.5 µM]
CN(C)c1nc(NC2CCC(NCCc3ccc(Br)cc3OC(F)(F)F)CC2)nc2ccccc12 (centres undefined),inactive,inactive,inactive,inactive,inactive,inactive,,,,,,
O=C1Nc2ccccc2C(O)(c2ccccc2)C1O (centres undefined),inactive,inactive,inactive,inactive,inactive,inactive,,,,,,
COc1cc2ncnc(N3CCC(Oc4cnc5ccccc5n4)C3)c2cc1OC (centres undefined),inactive,inactive,inactive,inactive,inactive,inactive,,,,,,
C=C1CCC[C@]2(C)CC[C@@H](C(=C)C(=O)O)[C@H](O)[C@@H]12,inactive,inactive,inactive,inactive,inactive,inactive,,,,,,
CC(=O)OC1C(O)C2C(C)C3=CC(=O)OC3(O)CC2C2(C)CCCC(C)(CO)C12 (centres undefined),inactive,inactive,inactive,inactive,inactive,inactive,,,,,,
CCN(CC)Cc1ccc(C(=O)N(CCc2ccccc2OC)[C@@H]2CCNC2)cc1,inactive,inactive,inactive,inactive,inactive,inactive,,,,,,
O=C(NCc1cccc(O)c1)Nc1nc(-c2ccncc2)cs1,inactive,inactive,inactive,inactive,inactive,inactive,,,,,,
C=C1C[C@]23C[C@H]1CC[C@H]2[C@@]12CC[C@H](O)[C@@](C)(C(=O)O1)[C@H]2[C@@H]3C(=O)O,inactive,inactive,inactive,inactive,inactive,inactive,,,,,,
CC(C)(O[C@@H]1O[C@H](CO)[C@@H](O)[C@H](O)[C@H]1O)C(OC(=O)/C=C\c1ccc(O)cc1)C(=O)OCc1ccc(O[C@@H]2O[C@H](CO)[C@@H](O)[C@H](O)[C@H]2O)cc1 (some centres undefined),inactive,inactive,inactive,inactive,inactive,inactive,,,,,,
